sEH activator: increases human soluble epoxide hydrolase activity; P34913; purified human sEH enzymatic activity, activator screen; activation, % at 2 µM; 91,000 tested, 0.04% active; AID 717; in the data active = activation above about 37%
Target sequence (P34913 whole entry, looked up): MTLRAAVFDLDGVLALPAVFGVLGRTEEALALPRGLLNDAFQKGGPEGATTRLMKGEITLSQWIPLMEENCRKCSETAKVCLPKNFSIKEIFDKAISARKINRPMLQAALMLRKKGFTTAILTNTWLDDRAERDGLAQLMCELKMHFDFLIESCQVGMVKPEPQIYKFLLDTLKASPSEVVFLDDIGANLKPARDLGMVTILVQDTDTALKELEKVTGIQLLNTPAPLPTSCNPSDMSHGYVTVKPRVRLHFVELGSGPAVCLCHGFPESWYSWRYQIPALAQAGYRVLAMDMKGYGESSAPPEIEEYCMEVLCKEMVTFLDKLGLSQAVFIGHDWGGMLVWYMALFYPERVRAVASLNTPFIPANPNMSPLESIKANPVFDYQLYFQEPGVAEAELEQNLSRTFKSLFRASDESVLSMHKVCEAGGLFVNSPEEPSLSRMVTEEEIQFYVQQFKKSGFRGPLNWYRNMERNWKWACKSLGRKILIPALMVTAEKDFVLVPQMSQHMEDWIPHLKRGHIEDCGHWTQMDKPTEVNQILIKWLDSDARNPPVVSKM
MRP reversal: reverses drug resistance mediated by MRP. 85,000 tested, 0.04% active. H69AR cells + 2 uM doxorubicin, CellTiter-Glo, 72 h. differential viability (reversal), % at 10 µM;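 active = viability drop by adding the cancer drug above about 55%, with treated viability meeting a 40% cutoff, limit read from the data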;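 note: larger differential means the compound sensitizes cells more to doxorubicin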
sEH inh: soluble epoxide hydrolase (human) inhibition. AID 707. 91,000 tested, 0.34% active. recombinant human sEH enzymatic activity assay. inhibition, % at 2 µM; in the data active = inhibition above about 80%
MRP-1 activ: activators of MRP-1; 140,000 tested, 0.61% active; H69AR cells + doxorubicin, viability rescue, CellTiter-Glo; viability increase, % at 10 µM;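 active = viability gain under doxorubicin at or above a set limit, the compound median plus 3 SD, cut at about 4.7% in these data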;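 note: MRP-1 overexpressing cells given doxorubicin 25 µM after compound pretreatment; 18-22 h compound pretreatment then 72 h with doxorubicin before readout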
Of the large screens only hits and unclear results are named; the others gave an inactive call. Most compounds without a hit are left out; they make up all but 0.76% or so of the library.

CCOC(=O)C1=C(C)Nc2sc(C(=O)c3ccc(C)cc3)c(N)c2C1c1ccc(C(=O)OC)cc1 (stereo unspecified)	MRP-1 activ 6.5 (no result: sEH activator, MRP reversal, sEH inh)
COC(=O)C1=C(N)N(c2ccccc2F)C2=C(C(=O)CC(C)(C)C2)C1c1ccc(OC)c(OC)c1 (stereo unspecified)	none (no result: sEH activator, MRP reversal, sEH inh)
COc1ccc(OCC(=O)N2CCN(C(=O)c3ccco3)CC2)cc1	sEH activator 40.7
CCOC(=O)C1=NN(c2ccccc2)C2=NC(C)=C(C(=O)OC)C(c3ccc(C)cc3)N12 (stereo unspecified)	none (no result: sEH activator, MRP reversal, sEH inh)
COc1ccccc1N1CCN(C(=O)COc2ccc(Cl)cc2)CC1	MRP-1 activ 6.6 (no result: sEH activator, sEH inh)
O=C(Nc1ccc(Oc2ccccc2)cc1)c1cnc2n(c1=O)CCS2	MRP-1 activ 6.0
Cc1ccc(Nc2nc(CSc3nnnn3C)cs2)cc1	MRP-1 activ 5.4
c1ccc(C(c2ccccc2)N2CCN(c3nc4ccccc4n4cnnc34)CC2)cc1	MRP-1 activ 6.7
O=C(COc1ccccc1)N1CCN(C(=O)c2ccco2)CC1	none
CC1(C)CC(=O)C2=C(C1)N=c1s/c(=C/c3ccc(F)c(F)c3)c(=O)n1C2c1ccc(F)cc1 (stereo unspecified)	sEH activator 37 (no result: MRP reversal)
CC(C)CN1C(=O)c2ccc(C(=O)NCc3ccc4c(c3)OCO4)cc2C1=O	sEH inh 81
Cc1cccc(NC(=O)c2ccc([N+](=O)[O-])s2)c1C	none (no result: sEH activator, MRP reversal, sEH inh)
CCNc1ccc(S(=O)(=O)N(C)C)cc1NCC(=O)Nc1ccc(F)c(Cl)c1	none (no result: sEH activator, MRP reversal, sEH inh)
O=C(Nc1ccc(Cl)c(Cl)c1)N1CCSCC1	sEH inh 81.7
O=C(O)C1C2CCC(O2)C1C(=O)NCc1ccc(Cl)cc1 (stereo unspecified)	none (no result: sEH activator, MRP reversal, sEH inh)
O=C(Cn1c(=O)oc2cc(S(=O)(=O)N3CCCC3)ccc21)NCc1ccccn1	MRP-1 activ 5.3 (no result: sEH activator, sEH inh)
O=C(/C=C/NCC(=O)c1ccccc1)c1ccc(Br)cc1	none (no result: sEH activator, MRP reversal, sEH inh)
COC(=O)c1c(-c2ccccc2)csc1NC(=O)c1c(-c2ccccc2)noc1C	none (no result: sEH activator, MRP reversal, sEH inh)
O=C(Nc1ncn[nH]1)c1ccc(Cl)c(S(=O)(=O)Nc2ccc(Cl)cc2)c1	MRP-1 activ 4.8 (no result: sEH activator, MRP reversal, sEH inh)
N#Cc1nc(COc2ccccc2)oc1N1CCCCCC1	MRP-1 activ 6.3 (no result: sEH activator, sEH inh)
Cc1cccc(C2NC(c3cccc(C)c3)C([N+](=O)[O-])C(C)(C)C2[N+](=O)[O-])c1 (stereo unspecified)	none (no result: sEH activator, MRP reversal, sEH inh)
COc1ccccc1C1CC(c2ccc(Cl)cc2Cl)Nc2nc(N)nn21 (stereo unspecified)	MRP-1 activ 5.6
CC(C)CN1C(=O)C(=O)N(CC(=O)NCc2ccc3c(c2)OCO3)C1=O	none
COc1ccc(C2CC(c3ccc(Cl)cc3)n3nc(N)nc3N2)cc1 (stereo unspecified)	MRP-1 activ 30
Cn1c(=O)c2c(nc(CN3CCN(c4ccccc4)CC3)n2Cc2c(F)cccc2Cl)n(C)c1=O	MRP reversal 59.8
O=C(NNc1cc(N2CCOCC2)nc(N2CCOCC2)n1)C12CC3CC(CC(C3)C1)C2	none (no result: sEH activator, MRP reversal, sEH inh)
CCCC1S/C(=N/N=C/c2ccc(OC)cc2)N(Cc2ccccc2)C1=O (stereo unspecified)	MRP-1 activ 6.0
COc1ccc(N2C(=O)CCC(C(=O)O)C2c2ccc(F)cc2)cc1 (stereo unspecified)	none
Cc1cc(C)n(-c2ccc(C(=O)Nc3cc(S(=O)(=O)N(C)C)ccc3Cl)cc2)n1	none (no result: sEH activator, MRP reversal, sEH inh)
N#CC1=C(N)SC(N)=C(C#N)C1c1cccc(O)c1	MRP-1 activ 5.1
Cc1ccc(NCc2nc3ccccc3n2CCOc2ccccc2)cc1	none (no result: sEH activator, MRP reversal, sEH inh)
Nc1nc2n(n1)C(c1cccs1)CC(c1ccc(Br)cc1)N2 (stereo unspecified)	MRP-1 activ 5.8
N#Cc1nc(COc2ccccc2)oc1N1CCCC1	MRP-1 activ 5.0 (no result: MRP reversal)
CCC(C)c1ccc2oc(-c3ccc(NC(=O)c4ncn[nH]4)cc3)nc2c1 (stereo unspecified)	none
O=C(COc1ccc(Cl)cc1)N1CCN(S(=O)(=O)c2ccccc2)CC1	MRP-1 activ 5.1
COc1ccc(CC(=O)Nc2ccc(-c3nnc(-c4ccccc4)o3)cc2)cc1OC	none
COc1ccc(NC(=O)CC2C(=O)N(c3ccc(OC)cc3)C(=O)N2CCc2cccs2)cc1 (stereo unspecified)	none (no result: sEH activator, MRP reversal, sEH inh)
Cc1cc(C(=O)N[C@H](c2ccccc2)[C@@]2(C)C[C@@H]2[C@@H](C)C(=O)Nc2ccc3ccccc3c2)n(C)n1	none (no result: sEH activator, MRP reversal, sEH inh)
Cc1c(C(=O)O)oc2c1/C(=N\O)CC(C)(C)C2	none (no result: sEH activator, MRP reversal, sEH inh)
CCCCC1S/C(=N/N=C/c2ccc(OC)cc2)N(Cc2ccc(OC)cc2)C1=O (stereo unspecified)	MRP-1 activ 5.4
COc1ccc(-c2nc(C#N)c(N3CCc4ccccc4C3)o2)cc1OC	none
COc1ccc(NC(=O)CSc2ccc3ccccc3c2)cc1S(=O)(=O)N1CCCCC1	none (no result: sEH activator, MRP reversal, sEH inh)
COc1ccc(NC(=O)CC2C(=O)N(c3ccc(F)cc3)C(=S)N2NC(=O)c2ccccc2)cc1 (stereo unspecified)	MRP-1 activ 6.4 (no result: sEH activator, MRP reversal, sEH inh)
COc1ccc(C2C(C(=O)Nc3cccc(C)n3)CCC(=O)N2c2ccc(OC)cc2)cc1 (stereo unspecified)	MRP-1 activ 12.6
